# This excerpt belongs to a sample that is enriched for the strongest signals.
# B1: CBM40 CPF071 (Clostridium perfringens) (protein)
# chain: MAHHHHHHVGTGSNDDDDKSPDPMLSSLGEYKDINLESSNASNITYDLEKYKNLDEGTIVVRFNSKDSKIQSLLGISNSKTKNGYFNFYVTNSRVGFELRNQKNEGNTQNGTENLVHMYKDVALNDGDNTVALKIEKNKGYKLFLNGKMIKEVKDTNTKFLNNIENLDSAFIGKTNRYGQSNEYNFKGNIGFMNIYNEPLGDDYLLSKTGETK
# Experiments:
# Assay in all cases: glycan array binding signal (z-score within array); higher = stronger binding
# Settings in all cases: glycan notation: IUPAC condensed, linker removed
# [1] = target: Fuc(a1-2)Gal(b1-3)GlcNAc
# In short: (§1)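 Negative Z-scores can be read as non-binding. The Z-score is calculated within each array and then averaged across arrays of one protein sequence at different concentrations or buffers and across linkers. Arrays, 3228 in all, were curated from the Consortium for Functional Glycomics database and kept only where the protein sequence was available.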
# [2] = target: Fuc(a1-2)Gal(b1-4)Glc
# In short: as §1
# [3] = target: Fuc(a1-2)Gal(b1-4)GlcNAc
# In short: as §1
# [4] = target: Fuc(a1-2)Gal(b1-4)GlcNAc(b1-2)Man(a1-3)[Fuc(a1-2)Gal(b1-4)GlcNAc(b1-2)Man(a1-6)]Man(b1-4)GlcNAc(b1-4)GlcNAc
# In short: as §1
# [5] = target: Fuc(a1-2)Gal(b1-4)GlcNAc(b1-3)Gal(b1-4)GlcNAc
# In short: as §1
# [6] = target: Fuc(a1-2)Gal(b1-4)GlcNAc(b1-3)[Fuc(a1-3)[Gal(b1-4)]GlcNAc(b1-6)]Gal(b1-4)Glc
# In short: as §1
# [7] = target: Fuc(a1-2)Gal(b1-4)[Fuc(a1-3)]GlcNAc
# In short: as §1
# [8] = target: Fuc(a1-2)Gal(b1-4)[Fuc(a1-3)]GlcNAc(b1-3)Gal(b1-4)[Fuc(a1-3)]GlcNAc(b1-3)Gal(b1-4)[Fuc(a1-3)]GlcNAc
# In short: as §1
# [9] = target: Fuc(a1-2)[Gal(a1-3)]Gal(b1-4)[Fuc(a1-3)]Glc
# In short: as §1
# [10] = target: Fuc(a1-2)[Gal(a1-3)]Gal(b1-4)[Fuc(a1-3)]GlcNAc
# In short: as §1
# [11] = target: Fuc(a1-2)[GalNAc(a1-3)]Gal(b1-3)GlcNAc(b1-6)GalNAc
# In short: as §1
# [12] = target: Fuc(a1-2)[GalNAc(a1-3)]Gal(b1-4)GlcNAc
# In short: as §1
# [13] = target: Fuc(a1-2)[GalNAc(a1-3)]Gal(b1-4)GlcNAc(b1-2)Man(a1-3)[Fuc(a1-2)[GalNAc(a1-3)]Gal(b1-4)GlcNAc(b1-2)Man(a1-6)]Man(b1-4)GlcNAc(b1-4)GlcNAc
# In short: as §1
# [14] = target: Fuc(a1-3)[Gal(b1-4)]GlcNAc(b1-2)Man(a1-3)[Fuc(a1-3)[Gal(b1-4)]GlcNAc(b1-2)Man(a1-6)]Man(b1-4)GlcNAc(b1-4)[Fuc(a1-6)]GlcNAc
# In short: as §1
# [15] = target: Gal(a1-3)Gal(b1-3)GlcNAc(b1-2)Man
# In short: as §1
# [16] = target: Gal(b1-3)GlcNAc(a1-3)Gal(b1-4)GlcNAc
# In short: as §1
# [17] = target: Gal(b1-3)GlcNAc(b1-2)Man
# In short: as §1
# [18] = target: Gal(b1-3)[Neu5Ac(a2-6)]GlcNAc(b1-4)Gal(b1-4)Glc
# In short: as §1
# [19] = target: Gal(b1-4)GlcNAc(b1-3)GalNAc
# In short: as §1
# [20] = target: Gal3S6S(b1-4)GlcNAc
# In short: as §1
# [21] = target: Gal6S(b1-3)GlcNAc
# In short: as §1
# [22] = target: Gal6S(b1-4)Glc
# In short: as §1
# [23] = target: GalNAc(b1-3)GalNAc
# In short: as §1
# [24] = target: Glc(b1-4)Glc
# In short: as §1
# [25] = target: GlcA(b1-3)GlcNAc
# In short: as §1
# [26] = target: GlcNAc(a1-4)Gal(b1-3)GlcNAc
# In short: as §1
# [27] = target: GlcNAc(b1-3)Gal(b1-4)GlcNAc(b1-3)Gal(b1-4)GlcNAc(b1-2)Man(a1-3)[GlcNAc(b1-3)Gal(b1-4)GlcNAc(b1-3)Gal(b1-4)GlcNAc(b1-2)Man(a1-6)]Man(b1-4)GlcNAc(b1-4)[Fuc(a1-6)]GlcNAc
# In short: as §1
# [28] = target: GlcNAc(b1-3)Gal(b1-4)GlcNAc(b1-3)Gal(b1-4)GlcNAc(b1-3)Gal(b1-4)GlcNAc(b1-3)Gal(b1-4)GlcNAc(b1-2)Man(a1-3)[GlcNAc(b1-3)Gal(b1-4)GlcNAc(b1-3)Gal(b1-4)GlcNAc(b1-3)Gal(b1-4)GlcNAc(b1-3)Gal(b1-4)GlcNAc(b1-2)Man(a1-6)]Man(b1-4)GlcNAc(b1-4)[Fuc(a1-6)]GlcNAc
# In short: as §1
# [29] = target: Kdn(a2-3)Gal(b1-3)GlcNAc
# In short: as §1
# [30] = target: Neu5Ac(a2-3)Gal(b1-3)GalNAc
# In short: as §1
# [31] = target: Neu5Ac(a2-3)Gal(b1-3)GalNAc(b1-4)[Neu5Ac(a2-8)Neu5Ac(a2-3)]Gal(b1-4)Glc
# In short: as §1
# [32] = target: Neu5Ac(a2-3)Gal(b1-3)GlcNAc
# In short: as §1
# [33] = target: Neu5Ac(a2-3)Gal(b1-3)GlcNAc(b1-2)[Neu5Ac(a2-3)Gal(b1-3)GlcNAc(b1-4)]Man(a1-6)[Neu5Ac(a2-3)Gal(b1-3)GlcNAc(b1-2)Man(a1-3)]Man(b1-4)GlcNAc(b1-4)GlcNAc
# In short: as §1
# [34] = target: Neu5Ac(a2-3)Gal(b1-3)GlcNAc(b1-3)Gal(b1-4)GlcNAc
# In short: as §1
# [35] = target: Neu5Ac(a2-3)Gal(b1-3)[Fuc(a1-4)]GlcNAc
# In short: as §1
# [36] = target: Neu5Ac(a2-3)Gal(b1-3)[Fuc(a1-4)]GlcNAc(b1-3)Gal(b1-3)[Fuc(a1-4)]GlcNAc
# In short: as §1
# [37] = target: Neu5Ac(a2-3)Gal(b1-3)[Fuc(a1-4)]GlcNAc(b1-3)Gal(b1-4)[Fuc(a1-3)]GlcNAc
# In short: as §1
# [38] = target: Neu5Ac(a2-3)Gal(b1-3)]Neu5Ac(a2-3)Gal(b1-4)]GlcNAc
# In short: as §1
# [39] = target: Neu5Ac(a2-3)Gal(b1-4)GlcNAc(b1-2)Man(a1-3)[Neu5Ac(a2-3)Gal(b1-4)GlcNAc(b1-2)Man(a1-6)]Man(b1-4)GlcNAc(b1-4)GlcNAc
# In short: as §1
# [40] = target: Neu5Ac(a2-3)Gal(b1-4)GlcNAc(b1-3)Gal(b1-4)GlcNAc
# In short: as §1
# [41] = target: Neu5Ac(a2-3)Gal(b1-4)GlcNAc6S
# In short: as §1
# [42] = target: Neu5Ac(a2-3)Gal(b1-4)[Fuc(a1-3)]GlcNAc(b1-3)Gal
# In short: as §1
# [43] = target: Neu5Ac(a2-3)Gal6S(b1-4)GlcNAc
# In short: as §1
# [44] = target: Neu5Ac(a2-3)Gal6S(b1-4)[Fuc(a1-3)]GlcNAc
# In short: as §1
# [45] = target: Neu5Ac(a2-3)GalNAc(b1-4)GlcNAc
# In short: as §1
# [46] = target: Neu5Ac(a2-6)Gal(b1-4)GlcNAc(b1-3)Gal(b1-4)GlcNAc(b1-6)[Gal(b1-3)]GalNAc
# In short: as §1
# [47] = target: Neu5Ac(a2-6)Gal(b1-4)GlcNAc(b1-6)[Gal(b1-3)GlcNAc(b1-3)]Gal(b1-4)Glc
# In short: as §1
# [48] = target: Neu5Ac(a2-8)Neu5Ac
# In short: as §1
# [49] = target: Neu5Ac(a2-8)Neu5Ac(a2-3)Gal(b1-3)GalNAc(b1-4)[Neu5Ac(a2-3)]Gal(b1-4)Glc
# In short: as §1
# [50] = target: Neu5Ac(a2-8)Neu5Ac(a2-8)Neu5Ac
# In short: as §1
# [51] = target: Neu5Ac(a2-8)Neu5Ac(a2-8)Neu5Ac(a2-8)Neu5Ac(a2-3)[GalNAc(b1-4)]Gal(b1-4)Glc
# In short: as §1
# [52] = target: Neu5Gc(a2-3)Gal(b1-4)GlcNAc(b1-3)Gal(b1-4)GlcNAc(b1-2)Man(a1-3)[Neu5Gc(a2-3)Gal(b1-4)GlcNAc(b1-3)Gal(b1-4)GlcNAc(b1-2)Man(a1-6)]Man(b1-4)GlcNAc(b1-4)GlcNAc
# In short: as §1
# [53] = target: Neu5Gc(a2-6)Gal(b1-4)GlcNAc
# In short: as §1
binder,measurement,setting,value
B1,glycan array binding signal (z-score),[1],-0.384
same,glycan array binding signal (z-score),[2],-0.55
same,glycan array binding signal (z-score),[3],-0.027
same,glycan array binding signal (z-score),[4],-0.22
same,glycan array binding signal (z-score),[5],0.231
same,glycan array binding signal (z-score),[6],2.74
same,glycan array binding signal (z-score),[7],0.074
same,glycan array binding signal (z-score),[8],0.635
same,glycan array binding signal (z-score),[9],-0.299
same,glycan array binding signal (z-score),[10],-0.541
same,glycan array binding signal (z-score),[11],0.171
same,glycan array binding signal (z-score),[12],-0.116
same,glycan array binding signal (z-score),[13],-0.216
same,glycan array binding signal (z-score),[14],-0.443
same,glycan array binding signal (z-score),[15],0.599
same,glycan array binding signal (z-score),[16],-0.517
same,glycan array binding signal (z-score),[17],-0.631
same,glycan array binding signal (z-score),[18],-0.087
same,glycan array binding signal (z-score),[19],-0.419
same,glycan array binding signal (z-score),[20],-0.144
same,glycan array binding signal (z-score),[21],-0.48
same,glycan array binding signal (z-score),[22],-0.246
same,glycan array binding signal (z-score),[23],0.09
same,glycan array binding signal (z-score),[24],2.37
same,glycan array binding signal (z-score),[25],0.262
same,glycan array binding signal (z-score),[26],-0.341
same,glycan array binding signal (z-score),[27],-0.411
same,glycan array binding signal (z-score),[28],-0.108
same,glycan array binding signal (z-score),[29],-0.464
same,glycan array binding signal (z-score),[30],-0.019
same,glycan array binding signal (z-score),[31],-0.469
same,glycan array binding signal (z-score),[32],0.994
same,glycan array binding signal (z-score),[33],2.77
same,glycan array binding signal (z-score),[34],-0.328
same,glycan array binding signal (z-score),[35],2.38
same,glycan array binding signal (z-score),[36],0.256
same,glycan array binding signal (z-score),[37],1.09
same,glycan array binding signal (z-score),[38],10.7
same,glycan array binding signal (z-score),[39],-0.305
same,glycan array binding signal (z-score),[40],1.96
same,glycan array binding signal (z-score),[41],5.07
same,glycan array binding signal (z-score),[42],1.97
same,glycan array binding signal (z-score),[43],16.3
same,glycan array binding signal (z-score),[44],5.09
same,glycan array binding signal (z-score),[45],0.216
same,glycan array binding signal (z-score),[46],0.025
same,glycan array binding signal (z-score),[47],-0.069
same,glycan array binding signal (z-score),[48],0.538
same,glycan array binding signal (z-score),[49],-0.205
same,glycan array binding signal (z-score),[50],-0.128
same,glycan array binding signal (z-score),[51],-0.358
same,glycan array binding signal (z-score),[52],2.46
same,glycan array binding signal (z-score),[53],-0.336
